From PubChem BioAssay (NCI)
About 79,000 compounds went through this panel and 15% of them were active in at least one assay; those are over-represented in the sample as a whole. Active and inactive are the calls of the source. Rule as the data show it: active = growth inhibition above about 70%; inactive = the rest.

How the values were obtained:
[1] = NCI Yeast Anticancer Drug Screen. Data for the rad52 strain (AID 147);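 also: 0% = growth of vehicle-treated control cultures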; conditions: S. cerevisiae rad52 mutant growth inhibition, stronger effect = higher value
Procedure, shortened: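 Read-out: growth inhibition versus vehicle-treated controls. Cells were a DNA repair-deficient yeast strain treated with compounds.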

[2] = NCI Yeast Anticancer Drug Screen. Data for the rad50EPP+ strain (AID 151);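 also: 0% = growth of vehicle-treated control cultures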; conditions: S. cerevisiae rad50 mutant strain, stronger effect = higher value
Procedure, shortened: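 Growth inhibition read against vehicle controls in rad50EPP+ yeast, a strain altered in DNA damage repair, after compound exposure.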

[3] = NCI Yeast Anticancer Drug Screen. Data for the mgt1 strain (AID 153); conditions: S. cerevisiae mgt1 mutant growth inhibition, stronger effect = higher value
Procedure, shortened: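 mgt1 yeast grown with test compound; read-out is growth inhibition versus vehicle-treated cultures.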

[4] = NCI Yeast Anticancer Drug Screen. Data for the rad50 strain (AID 155);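 also: 0% = growth of vehicle-only cultures of the same strain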; conditions: S. cerevisiae rad50 strain growth inhibition, stronger effect = higher value
Procedure, shortened: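 Growth of the mutant yeast was measured after compound exposure and referenced to vehicle-treated cultures.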

[5] = NCI Yeast Anticancer Drug Screen. Data for the mec2-1 strain (AID 157); conditions: S. cerevisiae mec2-1 strain, stronger effect = higher value
Procedure, shortened: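 Yeast mec2-1 mutant treated with compound. Readout: growth inhibition vs vehicle controls.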

[6] = NCI Yeast Anticancer Drug Screen. Data for the rad14 strain (AID 159);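 also: 0% = growth of vehicle-treated control cultures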; conditions: S. cerevisiae rad14 strain growth inhibition, stronger effect = higher value
Procedure, shortened: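 Here, inhibition of yeast growth was measured after compound exposure, using a strain with a genetic defect in DNA damage repair and vehicle-treated cultures as the reference.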

[7] = NCI Yeast Anticancer Drug Screen. Data for the sgs1 mgt1 strain (AID 161);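 also: 0% = growth of cultures given vehicle only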; conditions: S. cerevisiae sgs1 mgt1 strain, stronger effect = higher value
Procedure, shortened: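 Mutant yeast exposed to compound; growth scored against vehicle-only wells.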

[8] = NCI Yeast Anticancer Drug Screen. Data for the CLN2oe strain (AID 163);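 also: 0% = growth of vehicle-only control cultures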; conditions: S. cerevisiae CLN2oe strain, stronger effect = higher value
Procedure, shortened: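 Read-out: yeast growth inhibition, expressed relative to vehicle-only controls. The strain bears an engineered cell-cycle alteration.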

[9] = NCI Yeast Anticancer Drug Screen. Data for the cln2 rad14 strain (AID 165);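 also: 0% = growth equal to vehicle treated cultures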; conditions: S. cerevisiae cln2 rad14 strain, stronger effect = higher value
Procedure, shortened: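 cln2 rad14 yeast strain; compound exposure; growth inhibition read vs vehicle controls.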

[10] = NCI Yeast Anticancer Drug Screen. Data for the bub3 strain (AID 167); conditions: S. cerevisiae bub3 mutant strain, stronger effect = higher value
Procedure, shortened: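 Whole-cell yeast assay. The mutant strain was incubated with compounds, and growth inhibition was determined by comparison with vehicle-treated cells.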

[11] = NCI Yeast Anticancer Drug Screen. Data for the wt2 strain (AID 169);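 also: 0% = growth of vehicle-treated yeast cultures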; conditions: S. cerevisiae wt2 strain growth inhibition, stronger effect = higher value
Procedure, shortened: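 Read-out: growth inhibition versus vehicle-treated control cultures after compound exposure of the yeast strain.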

[12] = NCI Yeast Anticancer Drug Screen. Data for the mlh1 strain (AID 171);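 also: 0% = growth of vehicle-treated control cultures of the same strain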; conditions: S. cerevisiae mlh1 strain growth inhibition, stronger effect = higher value
Procedure, shortened: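 Read-out: growth inhibition versus vehicle controls. Strain: engineered yeast with a defined DNA repair or cell cycle defect, compound-treated.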

[13] = NCI Yeast Anticancer Drug Screen. Data for the sgs1 strain (AID 173);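 also: 0% = growth of vehicle-only control cultures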; conditions: S. cerevisiae sgs1 mutant, stronger effect = higher value
Procedure, shortened: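 Read-out: yeast growth inhibition relative to vehicle controls, following compound exposure of a strain with a defined DNA repair/cell cycle alteration.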

[14] = NCI Yeast Anticancer Drug Screen. Data for the mlh1 rad18 strain (AID 175); conditions: S. cerevisiae mlh1 rad18 strain growth inhibition, stronger effect = higher value
Procedure, shortened: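 Yeast w/ defined DNA-repair lesions; compound exposure; growth vs vehicle controls → % inhibition.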

[15] = NCI Yeast Anticancer Drug Screen. Data for the rad18 strain (AID 177); conditions: S. cerevisiae rad18 mutant growth inhibition, stronger effect = higher value
Procedure, shortened: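 Readout: growth inhibition vs vehicle controls. Cells: genetically altered yeast strain, DNA repair defect.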

[16] = at 5.0 µM (retest, dose inferred, filed as 0.5)
[17] = at 50.0 µM (retest, dose inferred, filed as 5.0)

Measured: growth inhibition

S=C1SCN(CCc2ccccc2)CN1CCc1ccccc1
inactive: [1]; at 1.2 µM 12% | [1]; at 3.7 µM 21% | [1]; at 11.0 µM 46% | [1]; at 33.0 µM 63% | [1]; at 100.0 µM 46% | [2]; at 1.2 µM 26% | [2]; at 3.7 µM 51% | [3]; at 1.2 µM 1% | [3]; at 3.7 µM 0% | [3]; at 11.0 µM 35% | [3]; at 33.0 µM 42% | [3]; at 100.0 µM 26% | [4]; at 1.2 µM -12% | [4]; at 3.7 µM 5% | [4]; [16] 7% | [4]; at 11.0 µM 50% | [4]; at 33.0 µM 64% | [4]; [17] 38% | [4]; at 50.0 µM 55% | [4]; at 100.0 µM 52% | [5]; at 1.2 µM -3% | [5]; at 3.7 µM 1% | [5]; [16] 24% | [5]; at 11.0 µM 52% | [5]; at 33.0 µM 54% | [5]; [17] 55% | [5]; at 100.0 µM 38% | [6]; at 1.2 µM -20% | [6]; at 3.7 µM -4% | [6]; at 11.0 µM 2% | [6]; at 33.0 µM 34% | [6]; at 100.0 µM 16% | [7]; [16] 9% | [7]; [17] 48% | [8]; at 1.2 µM 3% | [8]; at 3.7 µM 10% | [8]; at 11.0 µM 25% | [8]; at 33.0 µM 45% | [8]; at 100.0 µM 17% | [9]; [16] 12% | [9]; [17] 12% | [9]; at 50.0 µM 22.1% | [10]; at 1.2 µM -2% | [10]; at 3.7 µM 3% | [10]; [16] -4% | [10]; at 11.0 µM 23% | [10]; at 33.0 µM 53% | [10]; at 100.0 µM 42% | [11]; at 1.2 µM 6% | [11]; at 3.7 µM 3% | [11]; at 11.0 µM 53% | [11]; at 33.0 µM 63% | [11]; at 100.0 µM 47% | [12]; at 1.2 µM -3% | [12]; at 3.7 µM -10% | [12]; at 11.0 µM 20% | [12]; at 33.0 µM 40% | [12]; at 100.0 µM 19% | [13]; at 1.2 µM -5% | [13]; at 3.7 µM 16% | [13]; at 11.0 µM 31% | [13]; at 33.0 µM 59% | [13]; at 100.0 µM 48% | [14]; [16] -9% | [14]; at 50.0 µM 58% | [15]; at 1.2 µM 15% | [15]; at 3.7 µM 25% | [15]; at 11.0 µM 47% | [15]; at 33.0 µM 65% | [15]; at 100.0 µM 39%
active: [2]; at 11.0 µM 85% | [2]; at 33.0 µM 92% | [2]; at 100.0 µM 81% | [5]; at 50.0 µM 71.8% | [7]; at 50.0 µM 76.2% | [10]; [17] 72% | [10]; at 50.0 µM 79.1% | [14]; [17] 80%
